Bioassay records from PubChem.
TRHR agonist: TRH receptor (human) agonism | actives 0.18% (n = 360,000) | TRHR cells, calcium flux fluo-8, FDSS agonist mode | activation, % at 2 µM | P34981; also: 0% is about no effect
Target sequence (P34981 whole entry, looked up): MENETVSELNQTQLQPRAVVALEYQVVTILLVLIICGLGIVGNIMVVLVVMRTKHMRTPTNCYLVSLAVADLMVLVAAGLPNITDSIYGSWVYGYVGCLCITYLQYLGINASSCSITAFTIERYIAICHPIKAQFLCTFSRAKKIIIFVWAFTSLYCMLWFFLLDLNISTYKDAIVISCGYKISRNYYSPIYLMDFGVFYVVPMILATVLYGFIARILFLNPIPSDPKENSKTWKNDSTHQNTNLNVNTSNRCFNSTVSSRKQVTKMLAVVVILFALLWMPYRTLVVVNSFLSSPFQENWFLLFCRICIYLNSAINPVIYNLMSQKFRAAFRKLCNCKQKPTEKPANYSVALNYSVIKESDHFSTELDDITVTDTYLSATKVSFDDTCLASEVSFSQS
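Read-out: compound-evoked intracellular calcium rise in TRHR cells, fluo-8 dye, kinetic FDSS fluorescence at 1 s/cycle following a 10-cycle baseline. Cells cultured overnight before dye loading (30 min–1.5 h, RT).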
D1 ag: agonists of human D1 dopamine receptor; P21728; HEK293 T-REx D1 cells, calcium flux, agonist mode; activation, % at 2 µM; actives 1% (n = 360,000); also: 0% is about no effect
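Tetracycline-induced HEK293 TREx D1 cells, force-coupled to calcium signalling, were dye-loaded with a no-wash calcium kit. Compound was pin-added after a 10 s baseline. Fluorescence was read kinetically at 1 cycle/s for 180 s, with calcium rises flagged as agonism.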
TRHR PAM: allosteric enhancers of human TRH receptor; P34981; TRHR cells, fluo-8 calcium fluorescence, EC20 TRH enhancement; enhancement, % at 2 µM; actives 0.66% (n = 360,000); AID 493056; in the data active = enhancement above about 30%; also: 0% is about no effect
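Enhancer read-out: after compound pinning and an initial kinetic agonist-mode read, an EC20 of TRH (10 nM final) was injected and fluo-8 calcium signal (Ex 480/Em 530) followed at 1 s/cycle for 100 cycles in TRHR-expressing cells.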
D1 potentiator: enhances dopamine response at the human D1 receptor | P21728 | HEK293 TREx D1 cells, calcium flux, dopamine EC20 potentiation | actives 0.036% (n = 360,000) | potentiation, % at 10 µM; in the data active = potentiation above about 30%; also: 0% is about no effect
D1 antag: antagonists of human D1 dopamine receptor. activity change, negative = inhibition, % at 10 µM. HEK293 TREx D1 cells, calcium flux, dopamine EC80; stronger effect = lower value. actives 3.2% (n = 360,000). AID 504652. P21728; in the data active = activity change below about -30%; also: % is scaled to controls: 0 for no effect and ±100 for the full control effect
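Cells carrying a force-coupled, tetracycline-inducible human D1 receptor report calcium flux. Each well gets a 10 s baseline, compound with 180 s monitoring, then an EC80 dopamine stimulus with a second 180 s kinetic read.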
The depositor's hits bear a star. The list is not random: actives were taken first. Their share in the collection is about 4.7%. Rule as the data show it, unless noted: active = activation above about 30%; inactive = the rest.

Results for CCCCOC(=O)c1ccc(Nc2nc3ccccc3c3nnc(C)n23)cc1 ?
TRHR agonist: 1; D1 ag: 5; TRHR PAM: -5; D1 potentiator: -4; D1 antag: -55*

Results for COC(=O)[C@@H]1C[C@@H]2CC[C@@H](O)C[C@@H]2N1Cc1ccc(C(F)(F)F)cc1 ?
TRHR agonist: 0; D1 ag: 9; TRHR PAM: -1; D1 potentiator: -2; D1 antag: -5

Results for CCCCNC(=S)Nc1ccc(F)cc1 ?
TRHR agonist: -1; D1 ag: 1; TRHR PAM: -1; D1 potentiator: -2; D1 antag: 3

How did COc1cccc(NC(=O)c2nnn(Cc3ccc(Br)cc3F)c2N)c1 do in these assays?
TRHR agonist: 6; D1 ag: 39*; TRHR PAM: -5; D1 potentiator: 4; D1 antag: 4

What do the screens show for `CCOc1ccccc1NC(=O)CSc1nc2c(oc3ccccc32)c(=O)n1-c1ccc(F)cc1`?
TRHR agonist: 0; D1 ag: 2; TRHR PAM: 11; D1 potentiator: -2; D1 antag: -19

How did COc1cc(/C=C/C(=O)OCC(=O)Nc2cc(S(=O)(=O)N(C)C)ccc2Cl)ccc1O do in these assays?
TRHR agonist: -2; D1 ag: 7; TRHR PAM: -2; D1 potentiator: -3; D1 antag: 6

How did Cc1ccc(CNC(=S)Nc2ccc(C)c([N+](=O)[O-])c2)cc1 do in these assays?
TRHR agonist: 3; D1 ag: 38*; TRHR PAM: -4; D1 potentiator: -7; D1 antag: -31*

How did Cc1ccc(S(=O)(=O)CC(=O)N2CCN(c3nc4c(F)cccc4s3)CC2)cc1 do in these assays?
TRHR agonist: 0; D1 ag: 56*; TRHR PAM: -3; D1 potentiator: -2

How did COc1ccc(-c2noc(CCC(=O)NCc3ccco3)n2)cc1 do in these assays?
TRHR agonist: -2; D1 ag: 0; TRHR PAM: -1; D1 potentiator: -6; D1 antag: -37*

What do the screens show for `O=C(Nc1ccc(F)cc1F)NC1CCCCCCC1`?
TRHR agonist: 0; D1 ag: 1; TRHR PAM: 18; D1 potentiator: 0; D1 antag: 3

Results for Cn1c2cc(C=O)sc2c2cnn(Cc3ccccc3F)c(=O)c21 ?
TRHR agonist: -1; D1 ag: 0; TRHR PAM: 4; D1 potentiator: 1; D1 antag: 10

How did O=C(COc1ccc(Cl)cc1)OCC(=O)c1ccc[nH]1 do in these assays?
TRHR agonist: -1; D1 ag: -1; TRHR PAM: 11; D1 potentiator: -10; D1 antag: -11

What do the screens show for `FC(F)C(F)(F)c1cc(-c2ccc(Cl)cc2)n[nH]1`?
TRHR agonist: -1; D1 ag: 86*; TRHR PAM: 5; D1 potentiator: 1; D1 antag: -46*

Results for O=C(O)CCCN1C(=O)/C(=C\c2ccc(-c3nc4ccccc4s3)o2)SC1=S ?
TRHR agonist: 7; D1 ag: 35*; TRHR PAM: -5; D1 potentiator: 6; D1 antag: 80

What do the screens show for `Cc1cc(C)c(S(=O)(=O)Nc2cccc(-n3cnnn3)c2)c(C)c1`?
TRHR agonist: 0; D1 ag: 6; TRHR PAM: -4; D1 potentiator: -1; D1 antag: -16

What do the screens show for `Cc1ccc2nc3c(cc(C(=O)NCc4ccco4)c(=N)n3C3CCCC3)c(=O)n2c1`?
TRHR agonist: 8; D1 ag: 39*; TRHR PAM: -1; D1 antag: 9

How did Cc1ccc(-n2ncc3c2CC(C)(C)CC3NC(=O)CCN2CCCO2)cc1 (configuration not stated) do in these assays?
TRHR agonist: 1; D1 ag: 2; TRHR PAM: -4; D1 potentiator: -4; D1 antag: -20

Results for COc1ccc2c(Cl)c(-c3nnc(SCC(=O)c4ccccc4)n3C)sc2c1 ?
TRHR agonist: 0; D1 ag: 4; TRHR PAM: -5; D1 potentiator: -5; D1 antag: -43*

What do the screens show for `NC(=O)CSc1nnc(Cc2csc(Nc3ccccc3)n2)n1Cc1ccccc1`?
TRHR agonist: 0; D1 ag: 1; TRHR PAM: -4; D1 potentiator: -4; D1 antag: 11

What do the screens show for `O=C1CCNc2ccc(-c3ccccc3)cc21`?
TRHR agonist: 17; D1 ag: 68*; TRHR PAM: 9; D1 potentiator: -8; D1 antag: -13

What do the screens show for `COc1cc(C)c(Cl)cc1S(=O)(=O)N1CCCC1`?
TRHR agonist: 0; D1 ag: 1; TRHR PAM: -4; D1 potentiator: -7; D1 antag: -34*

What do the screens show for `CCCn1c(SCC(=O)NNC(=O)c2ccc(C)cc2)nnc1C(C)C`?
TRHR agonist: 0; D1 ag: 2; TRHR PAM: 1; D1 potentiator: -6; D1 antag: -19

How did Cc1nc(-c2ccc(F)cc2)sc1CCNC(=O)c1cccs1 do in these assays?
TRHR agonist: -1; D1 ag: 10; TRHR PAM: 16; D1 potentiator: -3; D1 antag: -64*

What do the screens show for `N#CC(C#N)=C1C=C2C=C(N3CCCCCC3)CCC2CC1` (configuration not stated)?
TRHR agonist: 205*; D1 ag: 383*; TRHR PAM: -15; D1 potentiator: -16; D1 antag: -68*

How did COc1ccc(OC)c(NC(=O)COC(=O)/C=C/c2ccc(Cl)cc2)c1 do in these assays?
TRHR agonist: 0; D1 ag: -2; TRHR PAM: -4; D1 potentiator: -8; D1 antag: -33*

Results for Cc1cccc(N2CCN(S(=O)(=O)c3ccc(S(=O)(=O)N4CCCC4)cc3)CC2)c1C ?
TRHR agonist: 0; D1 ag: 3; TRHR PAM: -6; D1 potentiator: 2; D1 antag: -2

Results for CN1CCN(CCC(=O)N2c3ccccc3Sc3ccc(C(F)(F)F)cc32)CC1 ?
TRHR agonist: 2; D1 ag: 12; TRHR PAM: 13; D1 potentiator: -7; D1 antag: -4

What do the screens show for `COc1ccc(N(C)S(=O)(=O)c2cccc(C(=O)Nc3ccc4c(c3)OCCO4)c2)cc1`?
TRHR agonist: 0; D1 ag: -1; TRHR PAM: -1; D1 potentiator: -11; D1 antag: -35*

How did O=C(N/N=C/c1sc(=O)[nH]c1-[n+]1ccc2ccccc2c1)c1ccccc1[O-] do in these assays?
TRHR agonist: 14; D1 ag: 34*; TRHR PAM: -1; D1 potentiator: -2; D1 antag: -10

How did O=C1CN(C(=O)COc2ccc(Cl)cc2Cl)C(c2ccccc2)c2cc(F)ccc2N1 (configuration not stated) do in these assays?
TRHR agonist: 2; D1 ag: 16; TRHR PAM: 6; D1 potentiator: -1; D1 antag: 5

Results for Cc1ccc(C)c(CN2C(=O)c3ccccc3S(=O)(=O)c3ccc(C(=O)Nc4ccccc4C(F)(F)F)cc32)c1 ?
TRHR agonist: 2; D1 ag: 6; TRHR PAM: 9; D1 potentiator: -1; D1 antag: -5
